# D1 antag – blocks dopamine activation of the human D1 receptor. HEK293 TREx D1 cells, calcium flux, dopamine EC80; hits give low values. activity change, negative = inhibition, % at 10 µM. P21728. 360,000 tested, 3.2% active; in the data active = activity change below about -30%; also: % is scaled to controls: 0 for no effect and ±100 for the full control effect
#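 Using tetracycline-induced force-coupled D1 Hek293 cells and a calcium dye, signals were followed for 180 s after compound, then for 180 s after EC80 dopamine, to detect inhibitors.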
# D1 agonist – human D1 receptor agonism. activation, % at 2 µM. 360,000 tested, 1% active. P21728. HEK293 T-REx D1 cells, calcium flux, agonist mode; also: 0% is about no effect
#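 Inducible HEK293 T-REx D1 cells, force-coupled to calcium signalling, were plated at 4000 cells/well with tetracycline and held overnight at 30 C. After no-wash calcium dye loading, compound-evoked calcium rise over 180 s flagged agonists.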
# D1 potentiator – potentiators of human D1 dopamine receptor; P21728; HEK293 TREx D1 cells, calcium flux, dopamine EC20 potentiation; potentiation, % at 10 µM; 360,000 tested, 0.036% active; AID 504651; in the data active = potentiation above about 30%; also: 0% is about no effect
# TRHR agonist – TRH receptor (human) agonism; P34981; TRHR cells, calcium flux fluo-8, FDSS agonist mode; activation, % at 2 µM; 360,000 tested, 0.18% active; AID 493084; also: 0% is about no effect
# Target sequence (P34981 whole entry, looked up): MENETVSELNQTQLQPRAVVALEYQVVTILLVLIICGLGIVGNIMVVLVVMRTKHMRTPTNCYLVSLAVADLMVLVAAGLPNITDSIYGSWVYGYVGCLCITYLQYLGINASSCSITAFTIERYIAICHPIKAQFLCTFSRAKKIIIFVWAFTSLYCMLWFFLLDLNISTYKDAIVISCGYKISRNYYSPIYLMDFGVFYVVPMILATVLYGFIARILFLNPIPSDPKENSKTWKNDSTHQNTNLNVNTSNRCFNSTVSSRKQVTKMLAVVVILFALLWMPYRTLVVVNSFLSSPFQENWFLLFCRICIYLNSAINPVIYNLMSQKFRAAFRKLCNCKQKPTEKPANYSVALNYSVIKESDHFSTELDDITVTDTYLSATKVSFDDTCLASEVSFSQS
#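 TRHR-expressing cells loaded with fluo-8 calcium dye; 23 nL library compound pin-transferred, kinetic FDSS fluorescence (Ex 480/Em 530) recorded about 180 s for agonist-induced calcium release, before a 10 nM TRH EC20 addition for potentiator mode.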
# TRHR PAM – TRH receptor (human) allosteric enhancement | P34981 | TRHR cells, fluo-8 calcium fluorescence, EC20 TRH enhancement | enhancement, % at 2 µM | 360,000 tested, 0.66% active | AID 493056; in the data active = enhancement above about 30%; also: 0% is about no effect
#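 Enhancer read-out: after compound pinning and an initial kinetic agonist-mode read, an EC20 of TRH (10 nM final) was injected and fluo-8 calcium signal (Ex 480/Em 530) followed at 1 s/cycle for 100 cycles in TRHR-expressing cells.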
# * hit, by the source's call; nt = no result given; ! = a repeat was not active. Shown are actives, neighbours in structure and some others; about 4.6% of the full set was active somewhere. Rule as the data show it, unless noted: active = activation above about 30%; inactive = the rest.
SMILES,D1 antag,D1 agonist,D1 potentiator,TRHR agonist,TRHR PAM
Cc1cccc(Cn2cccc(C(=O)Nc3nc4ccccc4s3)c2=O)c1,nt,1.0,-1.5,1.2,1.5
Cc1cc(OCC(=O)N2CCN(CCc3ccccn3)CC2)cc(C)c1Cl,8.1,-0.1,-0.6,-0.4,8.8
CCN(CC)c1ccc(N=Cc2c(O)n(Cc3ccccc3)c(=O)[nH]c2=O)cc1,-4.5,36.6*!,-3.9,-0.7,4.3
CCN(CC)c1ccc(N=Cc2c(O)n(-c3ccccc3C)c(=O)[nH]c2=O)cc1,-8.3,30.9*,-2.8,14.1,2.6
COC(=O)c1cc(C(O)(C(=O)OC)C(F)(F)F)c(/N=C/N(C)C)s1 (centres undefined),-7.7,1.1,-6.1,0.2,39.3*
NC(N)=N/N=C/c1ccc(N(c2ccccc2)c2ccccc2)cc1,85.5,16.8,15.3,0.7,11.1
O=P(c1ccccc1)(c1ccccc1)N1CCCCC1,-9.0,1.1,-0.8,-0.6,5.4
CCCCCn1c(N)c(C(=O)NCCN2CCOCC2)c2nc3ccccc3nc21,9.2,15.0,0.8,0.9,0.0
Cn1c(=O)n(C)c2cc(CNCCc3ccccc3F)ccc21,-2.5,2.8,-0.1,0.9,2.9
CCn1c(O)c(C=Nc2ccc(N3CCOCC3)cc2)c(=O)n(CC)c1=S,-3.5,98.9*,-4.3,31.7*,6.8
O=C(CN1C(=O)CN=C(c2ccccc2)c2ccccc21)Nc1cccc(C(F)(F)F)c1,-14.3,6.1,8.2,0.9,-0.4
COc1ccc(C)cc1NC(=O)c1cccn(Cc2ccccc2Cl)c1=O,6.0,-0.1,-4.8,0.0,-1.5
COc1ccccc1CC1/C(=N/O)C2CCN1CC2 (centres undefined),-69.2*,14.6,-15.1,0.3,-0.7
O=C(Nc1ccon1)c1cccn(Cc2ccccc2)c1=O,nt,-2.1,3.0,0.3,14.2
COc1ccc2c(c1)CC1(CN2C)C(=O)NC(=O)N(c2ccc(C)cc2)C1=O (centres undefined),-0.4,2.2,11.6,0.6,-3.0
CN(c1ccc(OCC(=O)N2CCN(C/C=C/c3ccccc3)CC2)cc1)S(=O)(=O)c1cccs1,-42.9*,9.7,-1.1,0.6,-5.7
C/C(=N\N=C(N)N)c1ccccc1,-38.0*,0.8,-17.3,0.5,-3.5
OC(c1cccc(Cl)c1)(c1cccc(Cl)c1)C1CN2CCC1CC2 (centres undefined),-34.9*,52.1*,-4.0,7.2,0.3
O=C(COc1cc(Cl)ccc1Cl)Nc1ccc(Cl)cc1C(=O)c1ccccc1,11.0,-3.0,1.1,-0.4,-2.2
Clc1ccc(N2CC2c2ccncc2)cc1 (centres undefined),-12.0,2.2,-2.9,0.1,-7.9
Cc1ccc(CN2C3CCCC2CC(NC(=O)Nc2cccc(F)c2)C3)cc1 (centres undefined),-41.6*,30.2*,-6.5,9.1,-2.3
COc1ccc2[nH]cc(CCN)c2c1,-0.4,0.5,-4.0,0.1,31.1*
NC(=O)c1cn(C2OC(CO)C(O)C2O)c2ncnc(N)c12 (centres undefined),3.7,1.8,-2.1,-0.7,-6.6
Cc1cc(-n2c(/C=C/c3ccc(Br)s3)nc3ccccc3c2=O)ccc1Br,11.6,-3.8,-2.0,0.1,-6.3
Fc1ccc2c(c1)nnn2C1CCN(Cc2ccccc2)CC1,-33.2*,0.9,-19.6,-1.0,0.0
SMILES,D1 antag,D1 agonist,D1 potentiator,TRHR agonist,TRHR PAM
O=C(C1CCCN(S(=O)(=O)c2cccc3nsnc23)C1)N1CCC2(CC1)OCCO2 (centres undefined),-35.6*,-0.1,9.1,0.9,1.7
c1ccc(CNc2c3c(nc4ccccc24)CCC3)cc1,-49.8*,22.4,-19.8,0.3,8.4
COc1ccc(N2C(=O)CC(=O)NC2=O)cc1,-78.9*,1.3,-6.2,-0.3,3.9
Cn1c(O)c(/C=C/C=Nc2ccccc2)c(=O)n(C)c1=O,7.0,23.0,7.2,12.8,2.7
CC(C)N1CCN(Cc2cccc3c2OCO3)CC1CCO (centres undefined),-1.1,1.3,-5.1,0.7,13.2
O=C(NC(=O)N1CCC2(CC1)OCCO2)c1ccc(Cl)cc1,11.5,3.9,1.6,0.4,4.4
COCCCNC(=O)Cn1cc(/C=C2\C(=O)NC(=O)N(c3ccccc3F)C2=O)c2ccccc21,-19.5,32.1*,-5.1,-0.3,0.2
Cc1ccc(-n2c(/C=C/c3ccccc3)nc3ccccc3c2=O)cc1Cl,-11.0,-2.0,-0.7,0.1,-6.3
COc1ccc2[nH]c(C)c(CCNCc3cn(C)c4ccccc34)c2c1,-54.9*,41.2*,-11.2,3.4,-5.6
FC(F)(F)c1ccc2c(c1)nnn2C1CCN(Cc2nnnn2Cc2ccccc2)CC1,-42.3*,2.8,-5.7,1.3,-0.2
C=Cc1ccc(Cn2c(C)c(CNCCc3cc(OC)ccc3OC)c(C(=O)O)c2C)cc1,14.8,-2.3,-0.4,0.4,-10.2
O=C1CC(c2ccccc2Br)c2c(c3ccccc3oc2=O)O1 (centres undefined),-17.1,3.8,1.1,1.2,-6.1
NC1CCc2cc(O)c(O)cc2C1 (centres undefined),-102.0*,76.7*,-10.2,0.1,-0.2
COC(=O)C1=C(c2cccc(OCc3ccccc3)c2)C[C@@H]2CC[C@H]1N2C(=O)NCc1cc(C)oc1C(F)(F)F,-30.7*,4.1,7.9,0.9,-6.4
O=C1NC(=O)N(CCc2ccc(F)cc2)C(=O)/C1=C\C=C\c1ccccc1,11.4,5.9,5.3,2.4,0.1
COc1ccc(NC(=O)CN2C(=O)CN=C(c3ccccc3)c3ccccc32)c(OC)c1,-15.1,0.7,-0.6,-0.2,-2.8
CCOC(=O)c1cc(CC)sc1/N=C/C1C(=O)NC(=S)NC1=O,0.6,1.1,0.6,-0.1,33.0*
Cc1cc(C)cc(NC(=O)CN2C(=O)CN=C(c3ccccc3)c3cc(Cl)ccc32)c1,-7.0,3.0,-0.8,0.1,-3.2
Cc1ccc2nc(NC(=O)c3cccn(Cc4ccc(Cl)cc4)c3=O)sc2c1,30.1,0.1,1.6,0.0,21.4
CC(C)(C)P(=O)(N1CCOCC1)N1CCOCC1,-4.5,2.7,-0.1,0.6,-8.2
O=c1c2ccccc2nc(CNCC2CCCO2)n1-c1ccc(F)cc1 (centres undefined),9.3,-0.4,-2.2,0.0,-4.4
O=C(Cn1ncc2c3ccccc3n(Cc3cccc(Cl)c3)c2c1=O)N1CCC2(CC1)OCCO2,0.5,7.1,6.2,1.4,4.1
Cc1[nH]c2c(C(F)(F)F)cccc2c1CCN,8.3,9.0,1.9,1.8,6.3
CCC(=O)Nc1ccccc1,3.8,1.1,1.6,0.1,-2.8

# High-throughput results (PubChem BioAssay)
